Bioassay records as filed in PubChem.
A549 viability: Nrf2 qHTS screen for inhibitors: counterscreen for cytotoxicity; Potency, µM (doses to about 46 µM), for the others: at the highest dose activity change, negative = cytotoxicity, usual class: inhibitors; AID 504648, 2011; 390,000 compounds, 0.16% hits; A549 ARE-Fluc cells, CellTiter-Fluor viability, 18-24 h; note: % is set by controls: 0 for no effect and ±100 for the full control effect
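A549 ARE_Fluc cells in 5% FBS OPTI-MEM were exposed to compounds in concentration-response for 18-24 h at 37 deg C. Viability was read by CellTiter-Fluor fluorescence (Ex 405/Em 525) after 30 min, before the luciferase read.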
ATXN viability: Viability Counterscreen for Primary qHTS for Inhibitors of ATXN expression; S2 cells (HEK-293 line with an ATXN2-luciferase reporter) viability, CellTiter-Fluor protease fluorescence, 24 h; Potency, µM (highest dose often 56.7 µM), hits mostly cytotoxic; 400,000 compounds, 0.49% hits; AID 651635, 2014; note: nearly all actives have a fitted effect of over 40% in size
Nrf2 block: Nrf2 qHTS screen for inhibitors | AID 504444, 2011 | 360,000 compounds, 2.1% hits | A549 ARE-Fluc reporter, luciferase luminescence, 18-24 h | Potency, µM (highest dose often 46 µM), for inactives: top-dose activity change, negative = inhibition, actives largely listed as inhibitors; note: % is set by controls: 0 for no effect and ±100 for the full control effect; nearly all actives have a fitted effect of over 60% in size
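Cells were seeded and rested 2 h, then exposed to compounds for 18-24 h. CellTiter-Fluor was read first as a viability measure. BugLite was added 15 min before the final luminescent read of ARE-luciferase activity in A549 cells.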
ATXN2 expr inh: Primary qHTS for Inhibitors of ATXN expression. HEK-293 ATXN2-luciferase reporter, luminescence, 24 h. Potency, µM (titrated, usually from 57 µM), for the others: at the top dose activity change, negative = inhibition, most hits filed as inhibitors. 360,000 compounds, 0.72% hits; note: % is set by controls: 0 for no effect and ±100 for the full control effect; nearly all actives have a fitted effect of over 55% in size
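qHTS (up to 57 uM final) was run with 24 h compound exposure of reporter cells at 37 °C. Each well was multiplexed: SteadyGlo luminescence measured ATXN2-luciferase expression after a fluorogenic Gly-Phe-AFC viability readout (25 uM final).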
Nrf2 ARE act: qHTS of Nrf2 Activators | AREc32 ARE-luciferase reporter (MCF7-derived line), luminescence, 24 h | Potency, µM (doses to about 46.1 µM), for the others: at the highest dose activation, most hits filed as activators | 410,000 compounds, 0.31% hits | AID 624171, 2012; note: % of control where 0% means no effect; nearly all actives have a fitted effect of over 65% in size
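Quantitative high-throughput format: AREc32 reporter cells, 1000 per well, received compound by pin transfer and were incubated 24 hr at 37 deg C, 5% CO2, before Steady-Glo luminescence detection.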
Starred values were filed as active, the others as inactive; i = inactive; ? = inconclusive; nt = not tested or not shown; [ ] = remark or other dose. A selection: hits, their analogues and other compounds. The true share with any hit is near 2.9%. Calls come from the whole dose curve; as a rule, active = well fitted curve in the direction sought with a large enough effect; inconclusive = small, poorly fitted or top-dose-only effect, or another doubt; inactive = no such curve, though single readings can be large; an effect the other way counts as inactive or inconclusive. Potency is the fitted concentration of half-maximal effect.

SMILES | A549 viability | ATXN viability | Nrf2 block | ATXN2 expr inh | Nrf2 ARE act
Cn1nc(C(F)(F)F)c2cc(C(=O)Nc3ccc(C(F)(F)F)cc3)sc21 | ? | ? | 23µM* | ? | 0%
Cc1[nH]c2ccc(C(=O)N3CCN(c4cccc(Cl)c4)CC3)cc2c1C | ? | i | ? | 9% | -1%
COc1ccc(Cl)cc1S(=O)(=O)N1CCN(S(=O)(=O)c2ccc3c(c2)OCCO3)CC1 | 0% | nt | ? | nt | nt
CC(C)(C)C1CCc2c(sc(NC(=O)C3c4ccccc4Oc4ccccc43)c2C(N)=O)C1 (configuration not stated) | 1% | nt | ? | nt | 3%
Cc1cc(C)n(CCC(=O)N/N=C/c2c(O)ccc3ccccc23)n1 | 12% | 10µM* | -3% | nt | -1%
Cc1ccc(N2CC(NC(=O)/C=C\c3ccc4c(c3)OCO4)CC2=O)cc1C (configuration not stated) | 3% | nt | nt | nt | 4%
CCC(=O)N1CCN(c2ccc(NC(=O)c3cc4ccccc4o3)cc2Cl)CC1 | ? | ? | ? | ? | -3%
COc1cccc(C2c3c(ncn(-c4ccc5c(c4)OCO5)c3=N)Oc3ccc4ccccc4c32)c1 (configuration not stated) | -7% | nt | 7% | nt | nt
COc1ccc(NC(=O)COc2ccccc2Cc2ccccc2)cc1S(N)(=O)=O | ? | i | 13µM* | -25% | 0%
CCc1ccc(CNC(=O)c2cnc3c(C)cccn3c2=O)cc1 | 4% | i | nt | -5% | 0%
Cc1ccn2c(Cc3ccccc3)c(-c3ccc(Br)cc3)nc2c1 | nt | 14µM* | nt | 0% | 4%
Oc1ccc(C=Cc2cc(O)cc(O)c2)cc1 | nt | nt | nt | 59% | nt
O=C(NCCc1c[nH]c2ccccc12)Nc1ccccc1C(F)(F)F | -1% | i | ? | -24% | 1%
Cc1ccc(N/C(N)=N/c2nc(C)cc(N3CCCCC3)n2)c(C)c1 | ? | ? | 13µM* | 22µM* | 0%
COCCCNC(=O)CC(c1cc(OC)c(OC)c(OC)c1)N1Cc2ccccc2C1=O (configuration not stated) | 0% | i | 20% | -2% | -1%
O=C(NCCCN1CCOCC1)c1cccc(S(=O)(=O)N2CCN(c3ccccc3)CC2)c1 | 3% | i | 7% | -7% | 3%
CCOc1ccc(NC(=O)c2sc(-n3nc(C)c(Cc4ccc(Cl)cc4)c3C)nc2C)cc1 | 3% | nt | ? | nt | -1%
c1ccc2nc(-c3ccc(N4CCOCC4)cc3)ccc2c1 | -3% | i | ? | 3.5µM* | 0%
COc1ccc(NC(=O)CCCOc2ccc(Cl)c(C)c2)cc1S(=O)(=O)N1CCOCC1 | ? | i | 18µM* | -6% | 0%
CC(=O)Nc1cccc(Oc2ncnc3scc(-c4ccc(C)cc4)c23)c1 | ? | 32µM* | 18µM* | ? | 0%
CCOc1ccc(C(=O)Nc2nc3ccccc3[nH]2)cc1OCC | -12% | i | 10µM* | -30% | 7%
Cc1cc(=O)oc2cc(OCc3ccc(C(=O)N4CCN(c5ccccc5)CC4)cc3)ccc12 | -8% | i | 18µM* | 3% | 5%
Cc1ccc(NC(=O)c2sc(-n3nc(C)c(CCC(C)C)c3C)nc2C)cc1C | 5% | i | 9% | 10% | -1%
Cc1nn(Cc2ccc(Cl)cc2Cl)c(C)c1NC(=O)c1ccc(COc2cc(Cl)ccc2Cl)o1 | -23% | i | 12µM* | -22% | 0%
CCCCNC(=O)c1cc2c(-c3ccc(Cl)cc3)nn(C)c2s1 | -2% | i | ? | 9% | 10%
SMILES | A549 viability | ATXN viability | Nrf2 block | ATXN2 expr inh | Nrf2 ARE act
CC(=O)O[C@@H](C[C@@H](C)C1=C2C[C@H](O)C3[C@@]4(C)CCC(=O)C(C)(C)C4CC[C@]3(C)[C@@]2(C)CC1)[C@H]1OC1(C)C (some centres not stated) | ? | 35µM* | ? | ? | 5%
CC(=O)Oc1ccc(/C=N/NS(=O)(=O)c2ccc(C)cc2)c(OC(C)=O)c1 | 3% | i | -4% | -6% | 3%
Oc1ccc(C[C@H]2CNC(=S)N2C[C@H]2CCCN2C[C@H](Cc2ccccc2)N2C[C@H](Cc3ccc(O)cc3)N(CC3CCCCCC3)C2=S)cc1 | nt | 20µM* | nt | 0% | -3%
CCN1CCC(N(Cc2ccc3c(c2)OCO3)C(=O)Nc2ccc(Br)c(C)c2)CC1 | -3% | ? | -3% | 25µM* | ?
CCCCC(CC)CNC(=O)CCCc1nnc2n(CCC)c(=O)c3sccc3n12 (configuration not stated) | -22% | 18µM* | -5%[9.27 µM] | -37% | 1%
CN(Cc1cccc(F)c1)C(=O)c1ccc(S(=O)(=O)N2CCCCCC2)cc1 | -16% | i | 23µM* | -4% | 4%
COc1ccc(-c2nn(-c3ccc(C)c(Cl)c3)c3c2cnc2cc(OC)c(OC)cc23)cc1 | -1% | i | nt | 13% | 6%
Cc1cccc(Nc2nc(N)nc(CCl)n2)c1C | ? | ? | 10µM* | 1µM* | 19%
Cc1cccc(OCC(=O)Nc2ccc(-c3nc4ccccc4o3)cc2)c1C | -3% | i | 21µM* | 9% | 5%
CCOc1ccc(C(=O)NCC(c2ccc(Cl)cc2)N2CCCCC2)cc1 (configuration not stated) | -1% | nt | 9% | -29% | 0%
Cc1cccc(C(=O)NCC(=O)OCC(=O)c2ccc3ccccc3c2)c1 | -9% | nt | 7% | nt | nt
O=C(c1ccc(Cl)cc1Cl)C1(n2cncn2)Oc2ccccc2C1O (configuration not stated) | 1% | i | 10µM* | -5% | 3%
CCCOc1ccc(C(=O)Nc2ccc(S(=O)(=O)NC3=NCCCCC3)cc2)cc1 | -9% | i | 18µM* | -21% | 2%
COCCn1c(C)cc(C(=O)COC(=O)c2ccccc2Br)c1C | -3% | i | ? | nt | -1%
c1ccc(-n2ncc3c(N4CCCCC4)ncnc32)cc1 | 5% | i | ? | 13µM* | -4%
COc1ccc2c(c1)CCc1c(C(=O)Nc3c(C)nn(Cc4ccccc4)c3C)noc1-2 | -6% | i | 21µM* | -13% | -1%
NC(=O)N=Nc1c2[nH]c3ccccc3nc-2c2ccccc12 | ? | ? | 10µM* | ? | 10%
CCOC(=O)CCCCN(Cc1ccccc1F)S(=O)(=O)c1ccc(F)c(C(=O)Nc2cc(Cl)cc(Cl)c2)c1 | -2% | nt | nt | nt | 0%
C=Cc1ccc(Cn2c(C(=O)O)c(CNCc3ccc(F)cc3)c3ccc(C)cc32)cc1 | ? | 18µM* | -2% | ? | -2%
COC(=O)c1c(OCCN2CCCCC2)cc(=O)n2c1CCN(Cc1cccc3nccnc13)CC2 | nt | i | nt | nt | nt
CCOc1ccc(OCC)c(NC(=O)CSc2nc3c(c(=O)n(C)c(=O)n3C)n2C(C)C)c1 | -9% | i | 16µM* | -16% | 4%
CCn1c(N2CCN(S(=O)(=O)c3ccccc3C(F)(F)F)CC2)nc2ccccc21 | -13% | i | 21µM* | -5% | 3%
Cc1[nH]n(-c2ccccc2)c(=O)c1/C=N\NC(=O)C1COc2ccccc2O1 (configuration not stated) | -14% | i | 16µM* | ? | 0%
CNC(=O)CN(CCN(CCN(CC(=O)[O-])CC(=O)NC)CC(=O)[O-])CC(=O)[O-].O.[Gd+3] | nt | i | nt | 7% | nt
COc1ccc(/C=C/C(=O)Nc2ccccc2C(=O)O)cc1OC | -2% | i | -25% | ? | 0%
